Test [1] in a line: qHTS assay for small molecule agonists of the p53 signaling pathway (AID 651631; calls by dose curve; note: nearly all actives have a fitted effect of over 15% in size). The essentials: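 Fluorescence intensity from cleaved LiveBLAzer B/G substrate (2 h, room temperature) served as the signal. Beforehand, HCT-116 reporter cells bearing p53 response elements were treated 16 h at 37 °C with DMSO-dissolved compounds.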
A short description of test [2]: qHTS assay for small molecules that induce genotoxicity in human embryonic kidney cells expressing luciferase-tagged ATAD5 (AID 651632). Note: nearly all actives have a fitted effect of over 15% in size. The essentials: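 DMSO vehicle served as the control. HEK293T reporter cells, 16 hr at 37C, then 30 min Amplite at room temperature; ATAD5 induction is measured as luciferase activity.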
For orientation: qHTS replaces the single test concentration by a dilution series.

Test [3] can be described thus: qHTS assay for small molecule agonists of the p53 signaling pathway - cell viability (AID 651633; calls by dose curve;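 note: p53RE-bla HCT reporter cells with a stable beta-lactamase p53 reporter; series mostly up to about 83 µM; nearly all actives have a fitted effect of over 30% in size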). The essentials: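 Viability counter-read: CellTiter-Glo luminescence (30 min, room temperature) in the same p53RE-bla plates. These plates had been exposed to compounds for 16 h at 37 C.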
Test [4] in a line: qHTS assay for small molecules that induce genotoxicity in human embryonic kidney cells expressing luciferase-tagged ATAD5 - cell viability (AID 651634; calls by dose curve; note: nearly all actives have a fitted effect of over 25% in size). The essentials: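 Here HEK293T cells with the ATAD5 luciferase reporter are incubated with test compounds for 15.5 hr, and cytotoxicity is then gauged by measuring protease activity in live cells using fluorescence.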
A short description of test [5]: qHTS assay for small molecule disruptors of the mitochondrial membrane potential - cell viability (AID 720634; calls by dose curve;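 note: human HepG2 liver cancer cells; series mostly up to about 83 µM; nearly all actives have a fitted effect of over 20% in size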). The essentials: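 Viability of HepG2 cells is scored from ATP content by luminescence; cells are exposed to compound for 1 hr at 37 C and 5% CO2, then dosed with m-MPI dye before the CellTiter-Glo reagent.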
The nature of test [6]: qHTS assay to test for compound auto fluorescence at 590 nm (red) in HepG2 cells (AID 720674). The essentials: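 We screened compounds on adherent HepG2 cells, incubating them for an hour at 37 C in 5% CO2 before reading emission at 590 nm under 540 nm excitation; values reflect equivalence to Rose Bengal sodium fluorescence.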
Test [7] can be described thus: qHTS assay to test for compound auto fluorescence at 535 nm (green) in HepG2 cells (AID 720675).
Test [8] can be described thus: qHTS assay to test for compound auto fluorescence at 460 nm (blue) in HEK293 cells (AID 720678). The essentials:
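HEK293 cells (2,000/well, medium with 10% dialyzed FBS) attached 4-5 hr, then exposed to compound overnight at 37C, 5% CO2. Blue fluorescence read at 405/460 nm, with triamterene as reference fluorophore.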

A short description of test [9]: qHTS assay to test for compound auto fluorescence at 590 nm (red) in HEK293 cells (AID 720679). The essentials: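 HEK293 cells (2,000/well, 10% dialyzed FBS) attached 4-5 hr, then dosed with compound or DMSO and incubated overnight at 37C, 5% CO2. Red fluorescence read at 540/590 nm, Rose Bengal sodium as reference fluorophore.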
Test [10] is described as follows: qHTS assay to test for compound auto fluorescence at 535 nm (green) in HEK293 cells (AID 720680).
Test [11] in a line: qHTS assay to test for compound auto fluorescence at 460 nm (blue) in HEK293 cell free culture (AID 720681). The essentials: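 Blue fluorescence (Ex 405/Em 460 nm, triamterene-equivalent) was read immediately after pin transfer of compound or DMSO into medium (DMEM, 10% FBS) without cells.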
Test [12] can be described thus: qHTS assay to test for compound auto fluorescence at 535 nm (green) in HEK293 cell free culture (AID 720682). The essentials: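 Intrinsic compound fluorescence is measured in culture medium containing 10% FBS, with excitation at 485 nm and detection at 535 nm, referenced to fluorescein.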
Test [13] in a line: qHTS assay to test for compound auto fluorescence at 590 nm (red) in HepG2 cell free culture (AID 720684). The essentials: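 No cells present: MEM + 10% FBS only. Compound pinned in, red label read (540/590 nm). Activity = fluorescence equivalent to Rose Bengal sodium.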
Test [14] can be described thus: qHTS assay to test for compound auto fluorescence at 460 nm (blue) in HepG2 cell free culture (AID 720685). The essentials:
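Cell-free plates of MEM plus 10% FBS received 23 nL compound or DMSO vehicle; blue-channel (405/460 nm) intensity scored against triamterene as reference fluorophore.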

The nature of test [15]: qHTS assay to test for compound auto fluorescence at 535 nm (green) in HepG2 cell free culture (AID 720686).
A short description of test [16]: qHTS assay to test for compound auto fluorescence at 460 nm (blue) in HepG2 cells (AID 720687). The essentials:
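Blue-channel autofluorescence (Ex/Em 405/460 nm, triamterene-equivalent) was measured after 1 hr compound exposure at 37 C, 5% CO2. Cells were HepG2, plated overnight at 37 C in MEM plus 10% FBS.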

Test [17] deals with Glucocorticoid receptor (Homo sapiens) (UniProt P04150). The test can be described thus: qHTS assay to identify small molecule agonists of the glucocorticoid receptor (GR) signaling pathway (AID 720691; active = well fitted activation curve with a large enough effect in the signal ratio in the repeat runs, not every such curve was filed as active; the % refers to the signal ratio). The essentials: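 Compounds in DMSO, alongside positive controls, were added to GR-bla HeLa reporter cells and incubated 18 h at 37 C; GRE-driven beta-lactamase was detected by fluorescence after 2 h with FRET substrate at room temperature.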
Glucocorticoid receptor (Homo sapiens), sequence (P04150 whole entry, looked up): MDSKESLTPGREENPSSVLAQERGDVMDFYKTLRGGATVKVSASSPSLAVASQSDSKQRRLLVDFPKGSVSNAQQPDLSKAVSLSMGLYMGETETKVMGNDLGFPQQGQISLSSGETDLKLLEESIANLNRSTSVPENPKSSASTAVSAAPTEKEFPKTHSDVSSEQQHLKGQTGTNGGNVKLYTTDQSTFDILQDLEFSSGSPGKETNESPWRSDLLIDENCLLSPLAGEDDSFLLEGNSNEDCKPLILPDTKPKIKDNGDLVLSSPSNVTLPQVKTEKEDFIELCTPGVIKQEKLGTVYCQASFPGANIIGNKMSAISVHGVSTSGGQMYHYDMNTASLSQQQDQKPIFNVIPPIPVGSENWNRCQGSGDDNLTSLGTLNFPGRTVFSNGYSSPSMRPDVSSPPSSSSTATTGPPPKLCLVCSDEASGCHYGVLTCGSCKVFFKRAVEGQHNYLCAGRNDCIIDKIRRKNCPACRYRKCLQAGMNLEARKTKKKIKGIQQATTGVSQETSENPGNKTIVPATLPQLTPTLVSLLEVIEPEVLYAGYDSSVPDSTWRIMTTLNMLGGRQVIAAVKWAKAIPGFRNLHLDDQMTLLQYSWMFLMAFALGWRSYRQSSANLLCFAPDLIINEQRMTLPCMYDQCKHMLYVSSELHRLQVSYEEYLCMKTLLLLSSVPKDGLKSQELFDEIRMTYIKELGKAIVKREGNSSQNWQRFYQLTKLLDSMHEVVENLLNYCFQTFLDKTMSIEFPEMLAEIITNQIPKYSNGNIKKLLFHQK

The target is the same in test [18]. The experiment in a line: qHTS assay to identify small molecule antagonists of the glucocorticoid receptor (GR) signaling pathway (AID 720692; active = well fitted inhibition curve with a large enough effect in the signal ratio in the repeat runs, not every such curve was filed as active; the % refers to the signal ratio). The essentials:
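In a 1536-well cell format, compounds were added 4 h after seeding GR-bla HeLa cells, together with dexamethasone at 5 nM final; reporter activity was measured by FRET-substrate fluorescence following 18 h at 37 C.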

A short description of test [19]: qHTS assay for small molecule disruptors of the mitochondrial membrane potential (AID 720635). Note: potency is the fitted concentration of half-maximal effect. The essentials: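 Mitochondrial membrane potential tracked with Mito-MPS dye, red aggregates (ex 540/em 590 nm) against green monomers (ex 490/em 535 nm). Compound treatment 1 hr at 37C, dye 30 min in HepG2.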
Test [20] can be described thus: qHTS assay to test for compound auto fluorescence at 590 nm (red) in HEK293 cell free culture (AID 720683). The essentials:
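Red-channel autofluorescence of compounds in culture medium (DMEM, 10% FBS), no cells, measured at 540/590 nm. Rose Bengal sodium is the reference fluorophore for equivalence.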

Values joined by “and” are separate entries in the source; they are usually repeats but may differ in a detail not shown here. Equal values may be shown once. Records with an inconclusive call do not appear. Active and inactive are the calls of the source. Unless noted, calls come from the whole dose curve; as a rule, active = well fitted curve in the direction sought with a large enough effect in the repeat runs; inconclusive = weak or mixed curves; inactive = no such curve, though single readings can be large; an effect the other way counts as inactive or inconclusive.

With `CNC(=O)O/N=C/C(C)(C)SC`, the Potency result in test [1], in [2], in test [3], in [4], in [5] and in test [18] was “inactive” each time. Besides, the call in [6], in [7], in [8], in test [9], in test [10] and in test [11] was inactive. Also, the molecule was classed as inactive in [12], in [13], in [14], in test [15], in [16] and in [17].
For the molecule `Clc1cnc(Oc2ccc(Oc3ncc(Cl)cc3Cl)cc2)c(Cl)c1`, the Potency result in test [1], in test [2], in test [3], in test [4], in test [5] and in [18] was “inactive” in each case. In addition, the Potency in test [19] was 10.7 µM (active) and 48.6 µM (active). Moreover, the outcome in test [6], in test [7], in test [8], in [9], in test [10] and in [11] was inactive. Moreover, the molecule was called inactive in test [12], in test [13], in [14], in [15], in [16] and in test [17].
Take `CC(C)CCCCCCOC(=O)c1ccccc1C(=O)OCCCCCCC(C)C`: the Potency result in test [1], in test [2], in test [3], in test [4], in test [5] and in test [19] was “inactive” throughout. In addition, the Potency result in test [18] is “inactive”. Also, the molecule was classed as inactive in [6], in test [7], in test [8], in [9], in test [10] and in [11]. For the same molecule, the call in test [12], in [13], in test [14], in [15], in test [16] and in [17] was inactive.
For the molecule `N#Cc1cccc(C#N)c1`, the Potency result in test [1], in [2], in test [3], in [4], in [5] and in test [19] was “inactive” throughout. For the same molecule, the Potency result in [18] was “inactive”. Further, the call in [6], in test [7], in [8], in [9], in test [10] and in [11] was inactive. Besides, the molecule was called inactive in test [12], in test [20], in test [13], in test [14], in test [15] and in test [16]. Besides, the molecule was classed as inactive in test [17].
For the molecule `COP(=S)(OC)SCN1C(=O)c2ccccc2C1=O`, the Potency result in test [1], in test [2], in test [3], in test [4], in test [5] and in [19] was “inactive” each time. In addition, in [18], the Potency result is “inactive”. Also, the result in test [6], in [7], in test [8], in test [9], in test [10] and in test [11] was inactive. For the same molecule, the outcome in test [12], in test [13], in [14], in test [15], in test [16] and in test [17] was inactive.
On to `C=CC#N`, for which the Potency entry in [1], in test [2], in [3], in [4], in test [5] and in test [19] was “inactive” each time. Further, the Potency entry in [18] was “inactive”. In addition, the molecule was called inactive in test [6], in test [7], in [8], in [9], in test [10] and in [11]. Further, the molecule was classed as inactive in test [12], in [13], in test [14], in test [15], in [16] and in test [17].
On to `O=[N+]([O-])c1cc([As](=O)(O)O)ccc1O`, for which the Potency entry in [1], in [2], in test [3], in test [4], in test [5] and in [19] was “inactive” in each case. Moreover, in test [18], the Potency result is “inactive”. Further, the molecule was called inactive in [6], in test [7], in test [8], in test [9], in test [10] and in test [11]. The call in [12], in [13], in [14], in test [15], in test [16] and in test [17] was inactive.
Regarding `CCNc1nc(Cl)nc(NC(C)C)n1`, the Potency result in test [1], in test [2], in test [3], in test [4] and in [18] was “inactive” each time. The call in [6], in test [7], in [8], in test [9], in test [10] and in test [11] was inactive. For the same molecule, the outcome in [12], in test [13], in test [14], in test [15], in test [16] and in test [17] was inactive.

Values taken from PubChem BioAssay (Tox21).
